Results reported in PubChem BioAssay AID1053173 (Broad Institute, 2014).
About 390 (26%) of roughly 1,500 compounds were called active. The rule behind the calls is not given here. A selection follows. Entries with a potency or affinity are not part of this list.

Target: Histone-lysine N-methyltransferase NSD2 (Homo sapiens) (UniProt O96028)
Experiment: blockers of NSD2 H4 peptide methylation – biochemical, AlphaScreen, cherry-picked samples, dose response (AID 1053173);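 note: 0% = neutral control wells and -100% = positive control wells on each plate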
Conditions: 120 min; series mostly up to 10 µM; activity change, negative = inhibition: at the top concentration

Sequence of Histone-lysine N-methyltransferase NSD2 (Homo sapiens) (O96028 whole entry, looked up): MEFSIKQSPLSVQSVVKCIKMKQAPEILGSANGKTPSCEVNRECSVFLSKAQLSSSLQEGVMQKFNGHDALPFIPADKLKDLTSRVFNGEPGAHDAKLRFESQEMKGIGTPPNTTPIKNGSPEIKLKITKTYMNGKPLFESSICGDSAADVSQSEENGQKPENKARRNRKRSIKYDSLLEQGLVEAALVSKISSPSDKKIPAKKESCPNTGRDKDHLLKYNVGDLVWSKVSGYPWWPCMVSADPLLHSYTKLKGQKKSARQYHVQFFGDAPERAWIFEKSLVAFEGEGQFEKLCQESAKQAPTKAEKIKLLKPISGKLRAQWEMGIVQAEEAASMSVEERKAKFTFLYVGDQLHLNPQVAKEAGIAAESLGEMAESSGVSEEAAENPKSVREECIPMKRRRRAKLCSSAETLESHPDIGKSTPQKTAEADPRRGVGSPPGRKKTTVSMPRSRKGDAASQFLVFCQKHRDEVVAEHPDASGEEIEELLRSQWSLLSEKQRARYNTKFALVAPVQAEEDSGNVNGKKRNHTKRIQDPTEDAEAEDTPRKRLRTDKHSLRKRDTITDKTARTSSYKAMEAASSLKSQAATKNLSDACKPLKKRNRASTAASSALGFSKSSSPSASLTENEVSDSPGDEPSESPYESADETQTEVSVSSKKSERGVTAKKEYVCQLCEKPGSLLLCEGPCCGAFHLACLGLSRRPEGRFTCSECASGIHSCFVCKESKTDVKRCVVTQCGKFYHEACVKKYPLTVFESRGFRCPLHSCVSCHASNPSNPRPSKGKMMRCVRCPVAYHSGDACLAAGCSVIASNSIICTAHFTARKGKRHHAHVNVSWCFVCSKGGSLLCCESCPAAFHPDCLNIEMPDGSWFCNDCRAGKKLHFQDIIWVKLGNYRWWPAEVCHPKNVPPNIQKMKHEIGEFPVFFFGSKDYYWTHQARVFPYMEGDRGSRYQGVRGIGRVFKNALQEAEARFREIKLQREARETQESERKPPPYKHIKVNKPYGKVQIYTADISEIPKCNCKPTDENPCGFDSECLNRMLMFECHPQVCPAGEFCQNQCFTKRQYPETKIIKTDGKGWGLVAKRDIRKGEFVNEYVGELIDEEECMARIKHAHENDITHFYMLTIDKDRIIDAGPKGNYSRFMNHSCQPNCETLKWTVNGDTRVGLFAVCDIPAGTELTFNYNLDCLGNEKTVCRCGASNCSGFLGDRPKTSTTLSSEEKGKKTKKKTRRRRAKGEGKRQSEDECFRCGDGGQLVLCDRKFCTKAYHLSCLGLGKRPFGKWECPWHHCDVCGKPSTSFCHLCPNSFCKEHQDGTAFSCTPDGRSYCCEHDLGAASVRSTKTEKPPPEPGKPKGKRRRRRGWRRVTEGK

Activity change, negative = inhibition, inactive:
COc1ccc(NC(=O)C2Cc3c(-c4ccc(Cl)cc4)ccnc3O2)cc1 (stereo not given) 4.33%
O=C(O)CC1S/C(=N/N=C/c2ccc(-c3ccccc3[N+](=O)[O-])o2)NC1=O (stereo not given) -2.32%
CCN1C(=O)/C(=C\c2ccc(-c3ccc([N+](=O)[O-])cc3OC)o2)SC1=Nc1cccc(C(=O)O)c1 -11.5%
Nc1ccc2c(c1)OCCOCCOCCOCCOCCO2 0.815%
CCCOc1ccc(C(C)=O)cc1CC(C(N)=O)C(N)=O -1.92%
COc1ccc2c(c1)Cc1sc(NC(=O)c3ccccc3)nc1-2 -2.64%
NC(=O)c1nsc(C(=O)N(c2ccccc2)C(C(=O)NCC2CCCO2)c2ccc3ncccc3c2)c1N (stereo not given) 0.907%
CCOC(=O)C1CCCN(C(=O)c2ccc(S(=O)(=O)Nc3ccccc3OC)cc2)C1 (stereo not given) 4.12%
O=C(Nc1ccc(S(=O)(=O)Nc2ncccn2)cc1)C1CC(=O)N(c2ccc(Cl)cc2)C1 (stereo not given) -2.03%
O=C(NCCc1ccccn1)C1CCCN1S(=O)(=O)c1ccc(Cl)cc1 (stereo not given) 2.82%
Cn1c(SCC(=O)Nc2ccc3c(c2)OCCO3)nnc1-c1ccncc1 -2.11%
CCOC(=O)c1cccc(P(C)(C)=O)c1 -1.87%
COc1ccccc1NC(=O)c1ccc(NC(=O)C2COc3ccccc3O2)cc1 (stereo not given) -1.04%
C=CC[n+]1c(-c2ccc(Cl)cc2Cl)csc1Nc1c(C)n(C)n(-c2ccccc2)c1=O -13.5%
CCN(C(=S)Nc1cccnc1)c1cccc2ccccc12 -3.41%
S=C(Nc1cccnc1)Nc1cccc2cnccc12 -0.94%
O=c1c2ccccc2nnn1CSc1nc2ccccc2c(=O)n1CCCO 1.38%
O=C(NC(=S)Nc1ccccc1N1CCCC1)c1ccco1 -10.3%
Cc1cc2c(OCC(O)CNC3CCCCC3)cccc2[nH]1 (stereo not given) -6.61%
CC1=CS(=O)(=O)CC1Sc1ncn[nH]1 (stereo not given) -1.01%
COc1cccc(CNc2cccc3cccnc23)c1O -0.684%
Oc1ccc(CNc2ccccc2O)cc1 -2.41%
Cc1ccccc1N(C(=O)c1snc(C(N)=O)c1N)C(C)C(=O)NC1CCCCC1 (stereo not given) 0.295%
CC(=O)Nc1ccc(NCc2ccc(C)s2)cc1 1.27%
CCOc1c(O)ccc(/C=C2\SC(=S)NC2=O)c1[N+](=O)[O-] -7.61%
Cc1ccc(Cl)c(OCC(=O)Nc2cc(S(=O)(=O)N3CCOCC3)ccc2N2CCCC2)c1 1.64%
COc1ccc(CN(C(=O)CN2C(=O)NC3(CCC(C)CC3)C2=O)C(C)Cc2cccs2)cc1 (stereo not given) -1.57%
c1ccc(-c2nc(N3CCOCC3)c3ccccc3n2)nc1 -3.18%
CCc1nnc(NC(=O)COc2ccc3c(c2)OCO3)s1 -3.47%
CN1CCCCc2c1nc1ccccc1c2N (tested in a mixture with another compound) -14%
COc1cc(/C=C/C(=O)OCC(=O)NNC(=O)c2cc(Cl)ccc2OC)ccc1O 3.64%
Cc1cc(OCC(=O)Nc2ccccc2N2CCCCC2)ccc1C(C)C 2.21%
COc1ccccc1/C=N/Nc1cc(C)nc(N2CCOCC2)n1 11.2%
FC(F)(F)c1ccc(N/N=C/c2cccnc2)nc1 -1.15%
N#Cc1cc(-c2ccccc2)cnc1Sc1ccc(Cl)cc1 6.46%
CN1CC2(Cc3c1ccc1ccccc31)C(=O)OC(C)(C)OC2=O -0.443%
CC1=NOC(=O)/C1=C\c1ccc(-c2ccc(Cl)c(C(=O)O)c2)o1 -10.8%
Cc1cc(=O)cc(C)n1-c1ccc(O)cc1 -3%
CSc1ncccc1C(=O)OCC(=O)N1CC2(C)CC1CC(C)(C)C2 (stereo not given) -1.03%
Cn1c(=O)cc(SCC(=O)N2CCOCC2)c2ccc(Cl)cc21 -0.94%
O=S(=O)(Nc1nc(-c2ccco2)c(-c2ccco2)s1)c1ccc(F)cc1F -6.56%
O=C(COC(=O)c1cc(S(=O)(=O)N2CCOCC2)ccc1F)c1ccc[nH]1 -2.3%
CCN(CC)C(=O)c1cc([N+](=O)[O-])cc2c1-c1ccc([N+](=O)[O-])cc1C2=C(C#N)C#N -6.91%
CC(=O)c1cc(-c2ccccc2)n(CC(=O)NC2CCCCC2)c1C -3.33%
COc1ccc(-c2c3c(nc4sc(C(=O)Nc5cc(C)on5)c(N)c24)CCC3)cc1 12.8%
N=C1SCC(=O)N1c1ncc(Cc2cccc(Cl)c2)s1 4.23%
Cc1cccc(OCCC(=O)Nc2ccccc2C(N)=O)c1 -0.179%
CCOC(=O)c1cc(-c2ccc(F)cc2)nc2c1c(=O)[nH]c(=O)n2Cc1ccccc1 6.15%
CCOC(=O)c1c(C)[nH]c(C)c1C(=O)COC(=O)[C@@H]1CCCN1S(=O)(=O)c1ccc(Cl)cc1 -6.9%
Cc1c(C)n(Cc2ccccc2)c2ccc(C(=O)OCCCN(C)C)cc12 -4.55%
CCn1cnc2c1c(=O)n(CC(=O)O)c(=O)n2Cc1ccccc1 -4.49%
Cc1cc(=O)n(Cc2ccccc2)c(O)c1C#N -1.83%
COC(=O)c1c(SCC(=O)Nc2ccc(C)c(C)c2)nc(=O)[nH]c1C -3.37%
COc1ccc(S(=O)(=O)N(C)CC(=O)NCCN2CCOCC2)cc1Cl -0.151%
c1ccc(CCN2CN=C(Nc3nc4ccccc4s3)NC2)cc1 -2.52%
O=C1CC2(CCCCC2)CC(=O)N1CCc1ccccc1 -2.82%
Nc1ccc(N=Nc2ccccc2O)c(N)c1 -12.8%
O=C(OCc1ccc(Cl)c(Cl)c1)c1cccnc1Cl -0.016%
CCN1CCN(CCCNC(=O)c2ccc3c(c2)NC(=O)/C(=C\c2cccc(C)c2)S3)CC1 -3.33%
O=C(CN1CCOCC1)Nc1ccc(Oc2ccccc2)cc1 -1.22%
O=C(O)C=C1C2CC3CC(C2)CC1C3 -2.4%
COC(=O)CC1=NN(c2ccc(OC)cc2)C(=O)/C1=C\c1ccc(Cl)cc1 -0.285%
Nc1nonc1C(=O)N/N=C/c1cc2c(cc1[N+](=O)[O-])OCO2 -2.99%
CC(C)(C)C(=O)NC1CC2CCCC(C1)N2C(=O)Nc1ccc(Cl)cc1 (stereo not given) 4.82%
COc1ccc2c(C#N)c3ccccn3c2c1 -2.94%
COc1ccc(-c2cn[nH]c2N)cc1 4.01%
CN(C)CCCN1C(=O)c2cccc3c([N+](=O)[O-])ccc(c23)C1=O -14.9%
O=C1CC(=O)Nc2cc(S(=O)(=O)Nc3ccc(Cl)c(C(F)(F)F)c3)ccc2N1 0.666%
COc1ccc(NS(=O)(=O)c2cccc(C(=O)N3CCCCCC3)c2)cc1 -3.61%
CC(=O)NC1=NN(C(C)=O)C(C)(c2cccc([N+](=O)[O-])c2)S1 (stereo not given) -1.79%
